SMILES strings stand for the structures. Values without a mark were called inactive. Activity calls are given as the source filed them. Rule as the data show it: active = inhibition above about 33%; inactive = the rest.

The test is described as follows: compounds suppressing VP16-driven luciferase signal – cell-based, luminescence, high throughput, counter-screen for LRH-1 inverse agonist project (AID 651615). Particulars: Gal4-VP16 luciferase reporter cells, at 3.6 µM, active compounds read high.
One may read the inhibition as the relative decrease from the control value, in per cent. `O=C1C=C(NCc2ccco2)C2(CCCCC2)O1`: the inhibition was 10.7%.

Regarding `Nc1ccccc1Nc1ccncc1[N+](=O)[O-]`, the inhibition was -1.54%.

With `CC(C)C(=O)N1CCN(c2ccccc2NC(=O)c2ccc([N+](=O)[O-])o2)CC1`, the inhibition was 25%.

Regarding `COc1ccc(OCCNC(=O)C2(C)CCN2Cc2ccc3ccccc3c2)cc1` (centres undefined), the inhibition is 1.36%.

In the case of `O=C(CN1CCN(c2ncccn2)CC1)N1CCCc2c1c(=O)oc1ccc(O)cc21`, the inhibition is -33.2%.

With `Cc1ccc(NC(=O)CSc2nc3ncc(Br)cc3[nH]2)cc1C`, the inhibition was 1.21%.

For `CCOc1ccc(Br)cc1C1=NN(C(C)=O)C(c2ccc([N+](=O)[O-])s2)O1` (centres undefined), the inhibition was -1.66%.

On to `COc1ccc(/C=C2/CSC/C(=C/c3ccc(OC)c(OC)c3)C2=O)cc1OC`, for which the inhibition is 76.8% (active).

As to `Oc1cccc(Nc2nc(-c3ccccc3Cl)nc3ccccc23)c1`, the inhibition was -9.51%.

On to `N#Cc1ccccc1NC(=O)c1ccccc1OCC(=O)Nc1ccc2c(c1)oc1ccccc12`, for which the inhibition was 4.76%.

In the case of `Cc1onc(-c2ccccc2Cl)c1-c1nc(-c2ccccn2)no1`, the inhibition is 7.63%.

As to `CC1Cc2ccccc2N1C1=CC(=O)CC(C)(C)C1` (centres undefined), the inhibition was -3.44%.

As for `CCOc1ccc(NC(=O)Cn2nc(-c3ccccc3Cl)n(CC)c2=S)cc1`, the inhibition was 2.74%.

In the case of `COc1ccc(OC)c(C2C3=C(COC3=O)Nc3cc4c(cc32)OCO4)c1` (centres undefined), the inhibition is 27.9%.

`O=C(CSc1nc2ccccc2c(=O)n1-c1ccc(Cl)c(Cl)c1)Nc1ccc2c(c1)CCC2`: the inhibition was -40.9%.

On to `Cc1ccc(NC(=O)CSc2nc3[nH]c(=O)cc(O)c3s2)c(Br)c1`, for which the inhibition was -1.62%.

As for `CCOc1ccc(CCNC(=O)COC(=O)CCc2cc(OC)c(OC)c(OC)c2)cc1OCC`, the inhibition is 2.92%.

Regarding `O=C1C=C(c2ccccc2)OC2(CCCC2)O1`, the inhibition is -4.15%.

On to `O=C(NC1CCCCC1)c1ccc([N+](=O)[O-])o1`, for which the inhibition was -17.1%.

Take `COCC(C)n1c(-c2ccc3c(c2)NC(=O)CO3)csc1=Nc1ccc(OC(F)F)cc1` (centres undefined): the inhibition was 34.4% (active).

For `CCOc1ccc2c(c1)sc(N)[n+]2Cc1cc(C)cc2cccnc12`, the inhibition is 39.5% (active).

In the case of `O=C(COc1ccc2ccc(=O)oc2c1)Nc1ccc(N2CCOCC2)cc1`, the inhibition was -5.4%.

As to `CC(=O)N[C@@H](Cc1c[nH]c2ccccc12)C(=O)OCC(=O)Nc1ccc2c(c1)OCO2`, the inhibition is -4.65%.

Take `COc1ccc(C2=Nn3c(nnc3-c3ccccc3F)SC2)cc1OC1CCOC1` (centres undefined): the inhibition is -40.3%.

For `COc1cc(C(=O)OCC(=O)Nc2ccc(N3CCOCC3)cc2)ccc1OCC(C)C`, the inhibition is -7.28%.

In the case of `Cn1cc(Cl)c(C(=O)OCC(=O)Nc2ccc(S(N)(=O)=O)cc2)n1`, the inhibition was -12.4%.

In the case of `O=C(COc1cc2oc(=O)cc(-c3ccccc3)c2cc1Cl)NCCN1CCOCC1`, the inhibition was -2.31%.

For `Cc1cc(-c2nn3c(-c4ccccc4)nnc3s2)c2ccccc2n1`, the inhibition is -31.6%.

In the case of `COc1ccc(CCNC(=O)COC(=O)C2CC2C)cc1` (centres undefined), the inhibition is 2.63%.

For `O=C1C(=C(I)I)c2ccccc2-c2ccccc21`, the inhibition was -39.2%.

Take `CCOC(=O)c1cc(C#N)c(N2CCCCC2)nc1-c1ccccc1`: the inhibition was -5.07%.

With `CCCCCOc1ccc(NC(=O)CSc2cccc3cccnc23)cc1`, the inhibition is -9.81%.

In the case of `Cc1ccc(NC(=O)COC(=O)C(NS(=O)(=O)c2ccc(Cl)cc2)C(C)O)cc1C` (centres undefined), the inhibition is -7.53%.

As to `Cc1ccc(N2C(=O)C(Cl)=C(N3CCN(C)CC3)C2=O)c(C)c1`, the inhibition is -9.83%.

For the compound `COc1ccc(NC(=O)CSc2nnc3ccc(-c4cccnc4)nn23)cc1OC`, the inhibition is -8.78%.

For the compound `O=[N+]([O-])c1ccc(S(=O)Cc2ccccc2)c([N+](=O)[O-])c1` (centres undefined), the inhibition was 16.7%.

With `O=C(Nc1ccc(C(=O)N2CCOCC2)cc1)c1cccc([N+](=O)[O-])c1`, the inhibition is -0.69%.

With `O=C(Nc1ccc2oc(-c3ccccc3F)nc2c1)c1ccc([N+](=O)[O-])o1`, the inhibition is -24.7%.

On to `CCN(Cc1ccccc1)c1ccc(/C=N/N2CCOCC2)cc1`, for which the inhibition was -9.02%.

These data come from PubChem BioAssay.
